Measured values: the supplement of paper PMC10849652
Targets with a hit are over-represented here; the source holds about 8,800 in all. About 0.5% of all pairs of compound and target were hits.

Experiments:
Assay in all cases: log2 fold change, soluble protein after heating vs DMSO (PISA); higher = thermal stabilisation; K562 lysate, 10 uM; active = over 0.2 and 3.5 SD of the protein, either way, in both replicates (recomputed)
[1] = compound: NCC(=O)Nc1ccc(-n2nc(C(F)(F)F)cc2-c2ccc3c(ccc4ccccc43)c2)cc1
In short: (§1)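 Log-two fold change in thermal stability relative to solvent controls is reported from duplicates. For each sample, crude K562 extract from dounce-homogenised pellets in PBS pH 7.4 with 1 mM MgCl2, at 1 mg/mL protein, was treated with 10 μM compound for 30 min. Aliquots heated for 3 min across 48°C-58°C were pooled, brought to 0.5% NP-40 at 4°C and cleared at 21,000xg for 90 min. The supernatant was quantified by TMTpro 16plex LC-MS/MS with channel sums equalised.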

[2] = compound: O=C(CCCCCCC(=O)Nc1ccccc1)NO [vorinostat]
In short: as §1

[3] = compound: O=C(O)c1ccc2c(c1)nc(Nc1cccc(Cl)c1)c1ccncc12 [silmitasertib]
In short: as §1

[4] = compound: O=C1NC(=O)C(c2cnc3ccccn23)=C1c1cn2c3c(cc(F)cc13)CN(C(=O)N1CCCCC1)CC2
In short: as §1

[5] = compound: c1cn2cc(-c3ccc4cn[nH]c4c3)nc(Nc3ccc(N4CCOCC4)cc3)c2n1 [entospletinib]
In short: as §1

UniProt P39687, sequence (P39687 whole entry, looked up): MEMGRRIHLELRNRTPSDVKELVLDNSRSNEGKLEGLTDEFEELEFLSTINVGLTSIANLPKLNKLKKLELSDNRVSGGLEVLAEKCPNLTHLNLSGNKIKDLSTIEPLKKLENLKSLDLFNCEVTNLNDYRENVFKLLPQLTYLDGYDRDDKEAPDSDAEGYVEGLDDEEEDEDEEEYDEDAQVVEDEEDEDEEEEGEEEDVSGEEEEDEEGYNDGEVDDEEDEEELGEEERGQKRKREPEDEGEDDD
UniProt P30837, sequence (P30837 whole entry, looked up): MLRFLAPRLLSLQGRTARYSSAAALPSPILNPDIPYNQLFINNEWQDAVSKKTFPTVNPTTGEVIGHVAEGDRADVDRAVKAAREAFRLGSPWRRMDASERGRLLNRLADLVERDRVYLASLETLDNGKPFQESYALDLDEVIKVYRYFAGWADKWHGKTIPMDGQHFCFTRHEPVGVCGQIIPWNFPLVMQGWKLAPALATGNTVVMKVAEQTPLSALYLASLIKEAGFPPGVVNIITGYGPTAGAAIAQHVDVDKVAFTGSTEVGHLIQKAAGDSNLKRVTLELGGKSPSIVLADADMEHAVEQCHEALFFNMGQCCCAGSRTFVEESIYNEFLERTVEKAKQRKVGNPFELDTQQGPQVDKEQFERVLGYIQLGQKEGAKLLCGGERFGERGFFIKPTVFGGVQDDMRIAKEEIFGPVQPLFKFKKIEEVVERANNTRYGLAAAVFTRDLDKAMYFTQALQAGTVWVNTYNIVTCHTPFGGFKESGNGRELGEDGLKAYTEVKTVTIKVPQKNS
UniProt P04083, sequence (P04083 whole entry, looked up): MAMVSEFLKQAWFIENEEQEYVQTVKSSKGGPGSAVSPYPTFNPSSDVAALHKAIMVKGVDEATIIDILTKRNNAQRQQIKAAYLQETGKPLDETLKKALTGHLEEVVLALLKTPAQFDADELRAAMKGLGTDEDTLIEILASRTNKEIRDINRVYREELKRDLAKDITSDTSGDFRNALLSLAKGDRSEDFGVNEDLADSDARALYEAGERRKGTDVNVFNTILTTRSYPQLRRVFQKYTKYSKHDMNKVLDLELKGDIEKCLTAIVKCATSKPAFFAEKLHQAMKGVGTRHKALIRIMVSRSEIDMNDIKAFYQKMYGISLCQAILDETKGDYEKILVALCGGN
UniProt Q9NUQ8, sequence (Q9NUQ8 whole entry, looked up): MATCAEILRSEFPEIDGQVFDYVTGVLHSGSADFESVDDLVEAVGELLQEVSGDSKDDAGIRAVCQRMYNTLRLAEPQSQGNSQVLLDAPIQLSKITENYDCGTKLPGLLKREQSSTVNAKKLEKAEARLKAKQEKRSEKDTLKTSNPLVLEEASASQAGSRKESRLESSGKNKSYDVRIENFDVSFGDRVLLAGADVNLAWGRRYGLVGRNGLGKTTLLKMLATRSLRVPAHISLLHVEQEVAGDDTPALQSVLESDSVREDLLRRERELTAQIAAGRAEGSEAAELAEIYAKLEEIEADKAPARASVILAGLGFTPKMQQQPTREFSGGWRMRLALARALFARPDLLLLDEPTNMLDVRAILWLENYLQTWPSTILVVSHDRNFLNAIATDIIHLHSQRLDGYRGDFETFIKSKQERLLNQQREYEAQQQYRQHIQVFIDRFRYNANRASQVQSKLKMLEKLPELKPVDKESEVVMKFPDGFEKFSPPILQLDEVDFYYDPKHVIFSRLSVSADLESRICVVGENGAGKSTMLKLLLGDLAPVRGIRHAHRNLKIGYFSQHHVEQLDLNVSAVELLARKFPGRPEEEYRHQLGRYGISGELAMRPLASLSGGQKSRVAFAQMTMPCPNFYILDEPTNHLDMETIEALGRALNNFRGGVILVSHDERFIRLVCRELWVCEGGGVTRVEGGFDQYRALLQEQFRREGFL
UniProt Q96P48, sequence (Q96P48 whole entry, looked up): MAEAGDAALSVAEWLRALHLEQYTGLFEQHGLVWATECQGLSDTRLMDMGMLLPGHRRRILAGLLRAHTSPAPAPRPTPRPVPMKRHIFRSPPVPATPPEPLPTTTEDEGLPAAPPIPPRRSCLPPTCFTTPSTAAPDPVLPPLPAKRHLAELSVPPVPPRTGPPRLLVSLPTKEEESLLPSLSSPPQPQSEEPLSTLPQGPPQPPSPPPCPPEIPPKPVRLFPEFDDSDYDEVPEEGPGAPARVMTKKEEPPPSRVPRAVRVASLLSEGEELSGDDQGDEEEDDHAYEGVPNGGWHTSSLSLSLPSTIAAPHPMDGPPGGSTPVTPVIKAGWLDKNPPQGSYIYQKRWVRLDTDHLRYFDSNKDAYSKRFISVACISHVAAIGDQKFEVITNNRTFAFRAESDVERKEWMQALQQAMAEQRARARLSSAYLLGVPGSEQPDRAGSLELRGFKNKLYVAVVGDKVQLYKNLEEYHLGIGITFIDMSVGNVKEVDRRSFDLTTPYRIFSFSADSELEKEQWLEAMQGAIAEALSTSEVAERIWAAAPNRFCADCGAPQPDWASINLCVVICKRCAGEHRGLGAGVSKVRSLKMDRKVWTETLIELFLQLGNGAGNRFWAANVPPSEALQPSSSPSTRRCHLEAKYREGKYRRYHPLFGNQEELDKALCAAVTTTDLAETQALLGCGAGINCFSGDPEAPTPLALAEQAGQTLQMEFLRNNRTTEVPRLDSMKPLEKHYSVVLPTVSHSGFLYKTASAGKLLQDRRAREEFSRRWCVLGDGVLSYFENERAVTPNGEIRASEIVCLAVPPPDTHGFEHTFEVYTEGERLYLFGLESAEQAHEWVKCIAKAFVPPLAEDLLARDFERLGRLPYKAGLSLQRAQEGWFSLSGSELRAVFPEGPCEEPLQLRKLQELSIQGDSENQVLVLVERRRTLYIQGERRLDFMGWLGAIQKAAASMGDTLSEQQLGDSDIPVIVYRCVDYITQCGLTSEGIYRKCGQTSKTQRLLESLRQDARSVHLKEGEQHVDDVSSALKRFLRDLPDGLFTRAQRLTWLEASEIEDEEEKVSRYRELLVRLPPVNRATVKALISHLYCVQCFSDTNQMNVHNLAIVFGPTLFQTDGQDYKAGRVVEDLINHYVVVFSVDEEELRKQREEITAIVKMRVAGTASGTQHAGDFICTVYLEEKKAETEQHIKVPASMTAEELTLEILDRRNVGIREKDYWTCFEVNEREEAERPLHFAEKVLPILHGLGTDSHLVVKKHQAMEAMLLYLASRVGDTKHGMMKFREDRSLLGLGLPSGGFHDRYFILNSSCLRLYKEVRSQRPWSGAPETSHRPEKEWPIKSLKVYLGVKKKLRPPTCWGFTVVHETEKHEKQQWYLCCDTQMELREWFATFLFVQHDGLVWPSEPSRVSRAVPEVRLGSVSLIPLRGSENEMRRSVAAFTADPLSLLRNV
UniProt Q9UH62, sequence (Q9UH62 whole entry, looked up): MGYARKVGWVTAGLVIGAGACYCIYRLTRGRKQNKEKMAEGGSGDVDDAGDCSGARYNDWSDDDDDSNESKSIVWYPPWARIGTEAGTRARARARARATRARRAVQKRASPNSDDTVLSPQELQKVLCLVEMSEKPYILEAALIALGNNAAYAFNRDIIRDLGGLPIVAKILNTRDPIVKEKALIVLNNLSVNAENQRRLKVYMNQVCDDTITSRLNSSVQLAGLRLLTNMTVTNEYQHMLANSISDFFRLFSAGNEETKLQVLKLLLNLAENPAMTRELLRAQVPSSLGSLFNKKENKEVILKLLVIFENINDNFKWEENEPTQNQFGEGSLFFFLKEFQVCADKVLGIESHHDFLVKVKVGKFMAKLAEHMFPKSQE
UniProt Q9Y6B7, sequence (Q9Y6B7 whole entry, looked up): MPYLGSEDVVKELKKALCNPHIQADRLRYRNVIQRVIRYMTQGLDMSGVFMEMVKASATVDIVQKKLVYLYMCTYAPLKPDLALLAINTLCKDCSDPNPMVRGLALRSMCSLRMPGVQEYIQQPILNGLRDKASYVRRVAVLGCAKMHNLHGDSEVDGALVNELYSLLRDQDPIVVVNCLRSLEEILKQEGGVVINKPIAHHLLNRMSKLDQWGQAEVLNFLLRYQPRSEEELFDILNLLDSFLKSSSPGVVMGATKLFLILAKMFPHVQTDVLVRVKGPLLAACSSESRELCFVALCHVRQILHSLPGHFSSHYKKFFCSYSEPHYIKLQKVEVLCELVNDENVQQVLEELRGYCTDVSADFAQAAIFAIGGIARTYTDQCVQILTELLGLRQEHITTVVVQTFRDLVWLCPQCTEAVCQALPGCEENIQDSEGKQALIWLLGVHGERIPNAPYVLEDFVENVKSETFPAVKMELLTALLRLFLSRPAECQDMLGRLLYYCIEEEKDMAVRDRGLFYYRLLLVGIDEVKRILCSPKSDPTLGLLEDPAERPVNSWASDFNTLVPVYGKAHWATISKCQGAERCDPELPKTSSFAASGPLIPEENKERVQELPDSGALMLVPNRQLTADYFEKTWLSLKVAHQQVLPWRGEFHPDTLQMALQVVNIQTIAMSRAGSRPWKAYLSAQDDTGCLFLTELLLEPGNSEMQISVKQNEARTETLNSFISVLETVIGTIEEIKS
UniProt O00170, sequence (O00170 whole entry, looked up): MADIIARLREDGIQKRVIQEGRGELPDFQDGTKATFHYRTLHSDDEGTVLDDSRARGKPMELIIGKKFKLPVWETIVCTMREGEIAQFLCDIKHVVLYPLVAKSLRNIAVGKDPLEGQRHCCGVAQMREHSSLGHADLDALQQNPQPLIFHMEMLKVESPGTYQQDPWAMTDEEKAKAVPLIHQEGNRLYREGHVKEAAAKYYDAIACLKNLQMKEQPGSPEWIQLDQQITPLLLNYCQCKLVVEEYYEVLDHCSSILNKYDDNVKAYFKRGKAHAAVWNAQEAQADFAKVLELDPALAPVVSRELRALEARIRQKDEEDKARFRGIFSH
UniProt O15120, sequence (O15120 whole entry, looked up): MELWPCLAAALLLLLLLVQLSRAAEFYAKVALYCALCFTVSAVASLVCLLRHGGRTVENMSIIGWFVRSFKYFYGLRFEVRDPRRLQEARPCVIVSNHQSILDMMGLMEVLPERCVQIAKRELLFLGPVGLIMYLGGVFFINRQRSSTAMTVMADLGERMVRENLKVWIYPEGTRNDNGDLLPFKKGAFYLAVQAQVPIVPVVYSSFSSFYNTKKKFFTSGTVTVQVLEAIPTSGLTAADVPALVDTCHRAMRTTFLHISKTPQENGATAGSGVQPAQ

| Target | log2 fold change [1] | log2 fold change [2] | log2 fold change [3] | log2 fold change [4] | log2 fold change [5] |
| --- | --- | --- | --- | --- | --- |
| ACADM isoform 2 (UniProt P11310) | -0.015 (inactive) | 0.344 (active) | -0.015 (inactive) | 0.023 (inactive) | 0.016 (inactive) |
| AFF1 isoform 2 (UniProt P51825) | 0.019 (inactive) | -0.074 (inactive) | -0.046 (inactive) | -0.046 (inactive) | -0.064 (inactive) |
| ALDH2 (UniProt P05091) | -0.068 (inactive) | 0.627 (active) | 0.009 (inactive) | 0.019 (inactive) | -0.009 (inactive) |
| AMDHD2 isoform 3 (UniProt Q9Y303) | 0.038 (inactive) | 0.088 (inactive) | -0.004 (inactive) | -0.002 (inactive) | 0.056 (inactive) |
| AK4 (UniProt P27144) | -0.051 (inactive) | 0.037 (inactive) | -0.008 (inactive) | -0.016 (inactive) | -0.02 (inactive) |
| ABL2 (UniProt P42684) | -0.093 (inactive) | -0.274 (inactive) | 0.073 (inactive) | -0.055 (inactive) | -0.05 (inactive) |
| ANXA1 (UniProt P04083) | -0.013 (inactive) | -0.255 (active) | -0.007 (inactive) | -0.031 (inactive) | 0.011 (inactive) |
| ACACB (UniProt O00763) | -0.026 (inactive) | -0.438 (active) | 0.03 (inactive) | -0.009 (inactive) | 0.088 (inactive) |
| AGL (UniProt P35573) | 0 (inactive) | -0.275 (active) | 0.035 (inactive) | 0.001 (inactive) | -0.018 (inactive) |
| ARL8A (UniProt Q96BM9) | 0.192 (inactive) | 0.234 (inactive) | -0.024 (inactive) | -0.03 (inactive) | 0.002 (inactive) |
| ACSL4 (UniProt O60488) | 0.137 (inactive) | -0.321 (active) | 0.066 (inactive) | -0.002 (inactive) | 0.014 (inactive) |
| ARGLU1 (UniProt Q9NWB6) | 0.01 (inactive) | 0.116 (inactive) | 0.008 (inactive) | -0.067 (inactive) | -0.054 (inactive) |
| ACYP1 (UniProt P07311) | -0.015 (inactive) | 0.127 (inactive) | -0.028 (inactive) | -0.002 (inactive) | 0.008 (inactive) |
| ANXA2 isoform 2 (UniProt P07355) | -0.015 (inactive) | 0.023 (inactive) | -0.015 (inactive) | 0.003 (inactive) | 0.016 (inactive) |
| AKAP11 (UniProt Q9UKA4) | -0.066 (inactive) | -0.164 (inactive) | 0.019 (inactive) | -0.057 (inactive) | 0.015 (inactive) |
| ANP32A (UniProt P39687) | -0.005 (inactive) | 0.08 (inactive) | 0.063 (inactive) | -0.027 (inactive) | 0.026 (inactive) |
| ABHD11 (UniProt Q8NFV4) | -0.001 (inactive) | 0.195 (inactive) | 0.324 (active) | 0.003 (inactive) | 0.05 (inactive) |
| AGTPBP1 (UniProt Q9UPW5) | 0.125 (inactive) | -0.033 (inactive) | -0.012 (inactive) | 0.11 (inactive) | 0.035 (inactive) |
| AIP (UniProt O00170) | -0.001 (inactive) | -0.061 (inactive) | -0.032 (inactive) | 0.003 (inactive) | -0.003 (inactive) |
| ACTBL2 (UniProt Q562R1) | -0.116 (inactive) | -0.154 (inactive) | 0.039 (inactive) | 0.019 (inactive) | -0.083 (inactive) |
| ARMCX3 (UniProt Q9UH62) | 0.042 (inactive) | -0.279 (active) | 0.036 (inactive) | -0.024 (inactive) | 0.047 (inactive) |
| ADD1 isoform 3 (UniProt P35611) | -0.024 (inactive) | 0.048 (inactive) | -0.012 (inactive) | -0.022 (inactive) | -0.014 (inactive) |
| AFF4 (UniProt Q9UHB7) | -0.119 (inactive) | 0.078 (inactive) | -0.04 (inactive) | -0.031 (inactive) | -0.088 (inactive) |
| ANKRD40 (UniProt Q6AI12) | 0.914 (active) | -0.217 (inactive) | -0.088 (inactive) | 0.007 (inactive) | -0.057 (inactive) |
| AARS2 (UniProt Q5JTZ9) | -0.004 (inactive) | -0.243 (active) | 0.085 (inactive) | 0.028 (inactive) | 0.035 (inactive) |
| APEX1 (UniProt P27695) | 0.007 (inactive) | -0.15 (inactive) | 0.026 (inactive) | -0.001 (inactive) | -0.002 (inactive) |
| AGGF1 (UniProt Q8N302) | 0.135 (inactive) | 0.059 (inactive) | -0.06 (inactive) | 0 (inactive) | -0.015 (inactive) |

| Target | log2 fold change [1] | log2 fold change [2] | log2 fold change [3] | log2 fold change [4] | log2 fold change [5] |
| --- | --- | --- | --- | --- | --- |
| ABCF3 (UniProt Q9NUQ8) | 0.026 (inactive) | -0.439 (active) | 0.033 (inactive) | -0.004 (inactive) | -0.013 (inactive) |
| ADRM1 (UniProt Q16186) | 0.051 (inactive) | -0.231 (active) | -0.027 (inactive) | -0.04 (inactive) | -0.002 (inactive) |
| ABHD17B (UniProt Q5VST6) | 0.096 (inactive) | 0.219 (inactive) | -0.021 (inactive) | 0.032 (inactive) | 0.2 (inactive) |
| AP4B1 (UniProt Q9Y6B7) | 0.08 (inactive) | -0.286 (active) | 0.037 (inactive) | -0.051 (inactive) | 0.022 (inactive) |
| AGPAT2 (UniProt O15120) | -0.234 (inactive) | 0.104 (inactive) | -0.026 (inactive) | -0.052 (inactive) | 0.063 (inactive) |
| AGO4 (UniProt Q9HCK5) | -0.007 (inactive) | 0.09 (inactive) | -0.018 (inactive) | -0.006 (inactive) | -0.013 (inactive) |
| ARAF (UniProt P10398) | -0.072 (inactive) | -0.487 (active) | -0.023 (inactive) | 0.019 (inactive) | -0.011 (inactive) |
| ARHGEF2 (UniProt Q92974) | 0.042 (inactive) | -0.248 (active) | -0.029 (inactive) | 0.007 (inactive) | 0 (inactive) |
| AIFM2 (UniProt Q9BRQ8) | -0.014 (inactive) | -0.261 (inactive) | -0.015 (inactive) | 0.188 (inactive) | 0.003 (inactive) |
| ANLN (UniProt Q9NQW6) | 0.018 (inactive) | -0.656 (active) | -0.011 (inactive) | -0.009 (inactive) | 0 (inactive) |
| ARHGAP25 isoform 4 (UniProt P42331) | 0.027 (inactive) | -0.377 (active) | 0.011 (inactive) | -0.038 (inactive) | 0.009 (inactive) |
| ASNS (UniProt P08243) | 0.006 (inactive) | -0.373 (active) | -0.01 (inactive) | -0.008 (inactive) | 0.029 (inactive) |
| ALDH1B1 (UniProt P30837) | 0.027 (inactive) | 1.15 (active) | -0.051 (inactive) | -0.022 (inactive) | 0.033 (inactive) |
| ABCA3 (UniProt Q99758) | -0.157 (inactive) | 0.087 (inactive) | -0.062 (inactive) | 0 (inactive) | 0.28 (inactive) |
| ADK (UniProt P55263) | -0.049 (inactive) | -0.052 (inactive) | 0.073 (inactive) | 0.262 (inactive) | -0.027 (inactive) |
| ANKRD52 (UniProt Q8NB46) | -0.043 (inactive) | -0.491 (active) | 0.063 (inactive) | -0.023 (inactive) | -0.057 (inactive) |
| AMD1 (UniProt P17707) | 0.071 (inactive) | -0.076 (inactive) | 0.062 (inactive) | 0.499 (inactive) | 0.211 (inactive) |
| ABHD17A isoform 2 (UniProt Q96GS6) | 0.001 (inactive) | 0.363 (active) | -0.059 (inactive) | -0.025 (inactive) | 0.043 (inactive) |
| ACIN1 (UniProt E7EQT4) | 0.076 (inactive) | 0.079 (inactive) | -0.013 (inactive) | -0.013 (inactive) | 0.021 (inactive) |
| ANP32E (UniProt Q9BTT0) | 0.021 (inactive) | 0.217 (inactive) | -0.029 (inactive) | -0.011 (inactive) | 0.012 (inactive) |
| AMMECR1 (UniProt Q9Y4X0) | 0.004 (inactive) | -0.387 (active) | 0.003 (inactive) | -0.016 (inactive) | 0 (inactive) |
| ARMC6 (UniProt Q6NXE6) | -0.011 (inactive) | -0.422 (active) | 0.02 (inactive) | -0.006 (inactive) | 0.011 (inactive) |
| ACSL1 (UniProt P33121) | -0.092 (inactive) | -0.221 (active) | 0.138 (inactive) | -0.031 (inactive) | -0.027 (inactive) |
| ARAP1 (UniProt Q96P48) | -0.04 (inactive) | -0.379 (active) | 0.017 (inactive) | -0.014 (inactive) | -0.012 (inactive) |
| ALG8 (UniProt Q9BVK2) | -0.022 (inactive) | -0.05 (inactive) | 0.063 (inactive) | -0.008 (inactive) | -0.007 (inactive) |
| AKT1 (UniProt P31749) | -0.051 (inactive) | -0.192 (inactive) | -0.012 (inactive) | -0.024 (inactive) | -0.005 (inactive) |
